Source: PubChem BioAssay AID485347 (National Center for Advancing Translational Sciences (NCATS), 2010)
Hit rate of the full screen: of about 340,000 compounds, about 1,200 (0.35%) were called active. This is one part of a sample in which actives are shown more often than they occur.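 How the source made its calls: active means potentiation over 3 SD above the plate norm (cut at about 30% in these data); inactive means the rest.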

molecular target: D(2) dopamine receptor (Homo sapiens) (UniProt P14416); test: HTS Assay for Positive Allosteric Modulators of the Human D2 Dopamine Receptor: Primary Screen for Potentiators; details: HEK293 T-REx D2, calcium flux, EC20 dopamine potentiation; at 10 µM; hits give high values; further: 0% is about no effect
Procedure, shortened: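 Using a no-wash calcium dye in inducible, force-coupled HEK293 Trex cells expressing D2, we tracked fluorescence each second for 180 s after compound, then for 180 s after EC20 dopamine to detect augmented signalling.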

Chain of D(2) dopamine receptor (Homo sapiens) (P14416 whole entry, looked up): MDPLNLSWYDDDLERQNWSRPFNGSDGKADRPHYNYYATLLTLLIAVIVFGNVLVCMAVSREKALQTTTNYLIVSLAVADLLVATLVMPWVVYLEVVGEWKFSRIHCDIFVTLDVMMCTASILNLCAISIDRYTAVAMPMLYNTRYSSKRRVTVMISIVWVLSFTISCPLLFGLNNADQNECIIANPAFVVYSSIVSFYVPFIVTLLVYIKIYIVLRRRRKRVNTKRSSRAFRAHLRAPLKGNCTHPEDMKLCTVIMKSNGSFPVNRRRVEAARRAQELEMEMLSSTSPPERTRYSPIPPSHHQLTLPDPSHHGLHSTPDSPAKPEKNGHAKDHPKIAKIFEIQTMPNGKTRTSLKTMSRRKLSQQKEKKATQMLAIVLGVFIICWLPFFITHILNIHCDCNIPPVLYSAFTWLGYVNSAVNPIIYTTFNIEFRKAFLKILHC

| SMILES | potentiation |
| --- | --- |
| Cc1cc(C)cc(-n2c(SCC(=O)NCC3CCCO3)nc3c([nH]c4ccccc43)c2=O)c1 (configuration not stated) | -6.86% (inactive) |
| Cc1cn(C)c(CC(=O)NCc2ccccc2)c1C(=O)O | 5.5% (inactive) |
| NC(=O)c1sc2nc3c(c(-c4ccccc4)c2c1N)CCC3 | 37.2% (active) |
| Cc1n[nH]c(=O)nc1N/N=C/c1cccs1 | 36.2% (active) |
| COc1ccc(-c2cn3nc(N4CCCC(C(=O)NCCCOC(C)C)C4)sc3n2)cc1 (configuration not stated) | -3.35% (inactive) |
| C=CCn1cc(-c2cccc(C(F)(F)F)c2)cc(C#N)c1=O | -3% (inactive) |
| Cc1ccc(NC(=O)CSc2nc3c([nH]c4ccccc43)c(=O)n2-c2ccccc2)cc1Cl | 0.276% (inactive) |
| COc1cccc(-c2nc(CS(=O)(=O)CC(=O)N3CCN(c4cc(C)ccc4C)CC3)c(C)o2)c1 | 20.2% (inactive) |
| O=C(CCn1c(=O)c2ccccc2n(Cc2ccc(Cl)cc2)c1=O)NCc1ccc2c(c1)OCO2 | -11.6% (inactive) |
| O=C(CCNC(=O)c1ccc(Br)cc1)NCCCc1ccccc1 | 33% (active) |
| CCN1CCN(c2ccc(NC(=O)c3cnccn3)cc2)CC1 | -0.266% (inactive) |
| Cc1cccc(C(CC(=O)NCC2(c3ccccc3)CCCC2)c2ccccc2)c1O (configuration not stated) | 8.89% (inactive) |
| COCCCNC(=S)NNC(=O)C(O)(c1ccccc1)c1ccccc1 | -5.53% (inactive) |
| COc1ccccc1NC(=O)CSC1=Nc2ccccc2C2=NC(CC(=O)NCc3cccs3)C(=O)N12 (configuration not stated) | -7.55% (inactive) |
| CCS(=O)(=O)N1CCc2cc(C(=O)N3CCN(c4ccccc4OC)CC3)ccc21 | 3.69% (inactive) |
| COCc1c(C(=O)N/N=C/C2CC=CCC2)nnn1-c1nonc1N (configuration not stated) | 5.51% (inactive) |
| Cc1ccc(NC(=O)c2nc(S(=O)(=O)Cc3cccc(C)c3)ncc2Cl)cc1 | -4.73% (inactive) |
| O=C(CCS(=O)(=O)c1ccccc1)N(Cc1cccnc1)c1nc2c(F)cccc2s1 | -2.05% (inactive) |
| O=C(NCCCN1CCCC1=O)c1ccc(S(=O)(=O)Nc2ccccc2)cc1 | 3.61% (inactive) |
| COc1ccccc1CNCc1ccc(C(=O)O)s1 | 6.15% (inactive) |
| COC(=O)COc1ccc(S(=O)(=O)N2CCOCC2)cc1 | -3.49% (inactive) |
| COc1ccc(Cl)cc1-n1c(C)cc(C(=O)OCC(=O)N2CC(=O)Nc3ccccc32)c1C | -19.1% (inactive) |
| Cc1ccc(N2CCN(C(=O)CCc3c(C)nc4c(c3C)c(=O)n(C)c(=O)n4C)CC2)c(C)c1 | -0.454% (inactive) |

| SMILES | potentiation |
| --- | --- |
| CCc1nnc(NC(=O)c2c(O)c3c([nH]c2=O)CCCC3)s1 | 55.5% (active) |
| CC(=O)NCCC(=O)Nc1cc(S(=O)(=O)N2CCCCC2)ccc1Oc1cccc(C)c1 | -0.184% (inactive) |
| Cc1ccc(NC(=O)c2oc3ccccc3c2NC(=O)Cc2cccs2)cc1 | -10% (inactive) |
| COc1cccc(CSc2nc3nc(C)cc(C)n3n2)c1 | -5.34% (inactive) |
| CCCC(C)n1[nH]c(=O)c2c(C)cc(C)nc21 (configuration not stated) | 33% (active) |
| CC1CCN(c2nc3c(c(=O)[nH]c(=O)n3C)n2CCCc2ccccc2)CC1 | 45% (active) |
| COc1cccc(Cn2c(SCc3ccc(C(=O)N4CCCCC4)cc3)nc3ccncc32)c1 | 0.981% (inactive) |
| Cc1ccc2nc(COc3cccc(NC(=O)Nc4ccc(C)c(Cl)c4)c3)cc(=O)n2c1 | -1.63% (inactive) |
| Cc1ccc(NC(=O)CSc2nnc3[nH]c(=O)cc(C)n23)cc1Cl | -5% (inactive) |
| Cc1ccc(SCCSc2ncccn2)cc1 | -3.01% (inactive) |
| CC(C)(C)NS(=O)(=O)c1ccc(NC(=O)NC2CCCCC2)cc1 | 38% (active) |
| CCc1ccc(CNC(=O)c2ccc(CS(=O)c3ccc(Br)cc3)o2)cc1 (configuration not stated) | 3.07% (inactive) |
| COc1cc(Cl)c(C)cc1NC(=O)CN1CCCCCC1 | -1.62% (inactive) |
| Nc1nc(Nc2ccccc2F)nc(NC2CCCCC2)c1[N+](=O)[O-] | 6.13% (inactive) |
| Cc1ccc(SCc2cc(=O)[nH]c(N3CCCCC3)n2)cc1 | -9.08% (inactive) |
| CCOC(=O)c1oc2ccc(S(=O)(=O)n3nc(-c4ccccc4OC)cc3N)cc2c1C | -0.8% (inactive) |
| CCOC(=O)N1CCC(c2cc(=O)n(-c3ccccc3)[nH]2)CC1 | 49.5% (active) |
| Cc1cccc(NC(c2cccc(F)c2)c2ccc3ccc(C)nc3c2O)n1 (configuration not stated) | 0.98% (inactive) |
| COc1ccccc1N1CCN(c2ccc(=O)n(CC(=O)NCc3ccc(OC(C)C)cc3)n2)CC1 | -2.29% (inactive) |
| C=CCn1c(-c2ccc(Cl)cc2)ccc(C#N)c1=O | 40.5% (active) |
| CCOc1ccccc1C1CC(c2ccccc2)Nc2nc(N)nn21 (configuration not stated) | 14.5% (inactive) |
| CCn1c(SCC(=O)N(C)C2CCS(=O)(=O)C2)nnc1-c1cccs1 (configuration not stated) | 43.3% (active) |
| CCCSc1ncc(Cl)c(C(=O)Nc2c(C(=O)Nc3ccccc3)oc3ccccc23)n1 | 9.52% (inactive) |

| SMILES | potentiation |
| --- | --- |
| CCOc1ccc(NC(=O)CC2C(=O)N(c3cccc(OC)c3)C(=O)N2C2CCCCC2)cc1 (configuration not stated) | 2.76% (inactive) |
| Nc1ncc(S(=O)(=O)Nc2ccc(OC(F)(F)F)cc2)cn1 | -3.21% (inactive) |
| CCOc1ccc(S(=O)(=O)Nc2ccc(C(=O)NCCCN3CCCC3=O)cc2)cc1 | 11.5% (inactive) |
| CCOc1ccc(C(=O)NCCCN2CCCC2=O)cc1 | 30.7% (active) |
| Cc1sc2nc(CC(N)=O)[nH]c(=O)c2c1-c1ccccc1 | 9.95% (inactive) |
| CCOC(=O)c1cn[nH]c1NC(=S)Nc1ccccc1 | 3.61% (inactive) |
| CC(=O)Nc1cccc(C(=O)OCC(=O)Nc2nnc(-c3ccccc3)o2)c1 | 4.87% (inactive) |
| Nc1nc(NCCCN2CCOCC2)nc(Nc2ccccc2)c1[N+](=O)[O-] | -1.17% (inactive) |
| CCN(CC(=O)Nc1ccccc1OC)C(=O)CC1CC2CCC1C2 (configuration not stated) | 5.39% (inactive) |
| O=C(Nc1c(-c2ccc(F)cc2)nc2ccccn12)c1cccc(F)c1 | 12.9% (inactive) |
| O=C(NCCc1ccc(F)cc1)c1ccc2nccnc2c1 | 1.21% (inactive) |
| Cc1cccc(NC(=O)c2ccc3nc(C(C)C)oc3c2)c1C | -11.3% (inactive) |
| CCC(C)n1[nH]c(=O)c2c(C)cc(C)nc21 (configuration not stated) | 1.22% (inactive) |
| Cc1c(NC(=O)CSc2cccc3cccnc23)c(=O)n(-c2ccccc2)n1C | 13.1% (inactive) |
| COc1ccc(NC(C)=O)cc1NC(=O)CN1CCN(c2ccc(F)cc2)CC1 | -0.119% (inactive) |
| CN1CCN(C2(CNC(=O)COc3ccc(C(C)(C)C)cc3)CCCCC2)CC1 | -18.8% (inactive) |
| Clc1ccc(C2CC(c3cccs3)n3ncnc3N2)cc1Cl (configuration not stated) | -0.578% (inactive) |
| COc1cc(OC)c(C(=O)OCC(=O)N2CC(=O)Nc3ccccc32)cc1OC | 35.4% (active) |
| CCOC(=O)c1ccc(NC(=O)c2csc3c2CCCCC3)cc1 | 1.32% (inactive) |
| COc1cc(Cl)ccc1Nc1ncc(C(=O)N2CCN(c3ccccc3OC)CC2)c2ccccc12 | -3.04% (inactive) |
| COc1ccc(C)cc1NC(=O)COCc1cc(-c2cccs2)on1 | 3.43% (inactive) |
